Test results from PubChem BioAssay.
Active and inactive are the calls of the source.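 The calls were made as follows: active = growth inhibition above 50% at the single 2 µM test dose, taken to imply half-maximal potency below 2 µM; inactive = the rest.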

Test: antimalarial activity against Dd2 strain (AID 2302);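 also: 0% = DMSO untreated growth and 100% = chloroquine plus artemisinin killed control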
Settings: P. falciparum Dd2 in RBCs, LDH growth readout, 72 h; at 2 µM; hits give high values
For CC(C)N1CCN(C(CN2CCN(CCCOc3ccccc3-c3ccccc3)CC2)c2ccc(F)cc2)CC1 (centres undefined), the growth inhibition was 96% (active).
In the case of Cc1cc(OCCCN2CCC(NS(=O)(=O)c3cc(Br)c(Cl)s3)CC2)c2ccccc2n1, the growth inhibition is reported as 39% (inactive).
For Cc1nnsc1C(=O)Nc1ccc(-c2ccc(-c3nc4c(C)cccc4[nH]3)s2)cc1, the growth inhibition was 61% (active).
With CN(C)CCCNc1ncnc2c1[nH]c1ccc(Cl)cc12 the growth inhibition was 3% (inactive).
In the case of Cc1cc(N)cc2[nH]c(-c3ccc(N)cc3)nc12, the growth inhibition is reported as 75% (active).
With O=C(Nc1cccc(CN2CCN(C(=O)c3cccc(F)c3)CC2)c1)c1cccs1 the growth inhibition was 95% (active).
With OCCN1CCN(C(=S)Nc2ccccc2)CC1 the growth inhibition was 7% (inactive).
With CC(=O)Oc1c(C2CCN(CCCCNC(=O)c3ccc(NC(=O)c4ccc(Cl)cc4)cc3)CC2)ccc2ccccc12 the growth inhibition was 92% (active).
With CCOC(=O)c1c(CNc2ccncc2)n(C)c2cc(Br)c(OC(C)=O)cc12 the growth inhibition was 93% (active).
For O=C(Nc1ccccc1N1CCOCC1)c1ncoc1-c1ccccc1C(F)(F)F, the growth inhibition was 60% (active).
For Cc1nc(-c2cccc(Nc3nccc(NCC(O)c4ccc(C(F)(F)F)cc4)n3)c2)cs1 (centres undefined), the growth inhibition was 99% (active).
For OCc1c(Cl)cc(Cl)cc1CNCCCNc1nc2ccccc2[nH]1, the growth inhibition was 2% (inactive).
With COC(=O)c1cccc(CNCc2cccc(-c3cccc(-c4nc5ccc(F)cc5[nH]4)c3)c2)c1 the growth inhibition was 52% (active).
In the case of CC(C)(C)c1ccc(OC(=O)c2ccc(NC(=O)N[C@@H](Cc3ccc(O)cc3)C(=O)NC3CCN(Cc4ccc(O)cc4)C3)cc2)cc1 (some centres undefined), the growth inhibition is reported as 67% (active).
With CN1CCC(N(Cc2ccc(-c3ccc(C(F)(F)F)cc3)cc2)C(=O)Cn2cc(Cc3cnn(C)c3)c(=O)nc2SCc2cccc(F)c2F)CC1 the growth inhibition was 91% (active).
With c1ccc2c(CNc3ccnc(NCc4cccc5ccccc45)n3)cccc2c1 the growth inhibition was 71% (active).
In the case of O=C(Nc1cccc(CN2CCN(Cc3ccc(O)cc3)CC2)c1)c1cc2ccccc2s1, the growth inhibition is reported as 26% (inactive).
With CC(=O)Nc1ccc(C(=O)Nc2ccc(-c3csc(-c4nc5ccccc5[nH]4)c3)cc2)cn1 the growth inhibition was -2% (inactive).
For CC1(C)N=C(N)N=C(N)N1OCc1ccc(-c2ccccc2)cc1, the growth inhibition was 97% (active).
For Cc1ccc2c(NN=Cc3cccc(Cl)c3)cc(C)nc2c1, the growth inhibition was 52% (active).
In the case of COc1ccc2nccc([C@@H](O)CN3CCC(NCc4cc5cc(C)ccc5s4)CC3)c2c1, the growth inhibition is reported as 74% (active).
For Cc1cccc2sc(N(CCCn3ccnc3)C(=O)C=Cc3cccs3)nc12, the growth inhibition was 9% (inactive).
With O=C(NCCCCN1CCC(c2ccc3c(c2OCC(O)c2ccc(Cl)cc2)CCCC3)CC1)c1ccc(-c2ccc(C(F)(F)F)cc2)cc1 (centres undefined) the growth inhibition was 67% (active).
In the case of OC(CNCCc1ccccc1)Cn1c2ccc(Cl)cc2c2cc(Cl)ccc21 (centres undefined), the growth inhibition is reported as 96% (active).
In the case of Cc1cc(N(C)C2CCN(CC3CCCCC3)C2)nc(Nc2ccc(Cl)cc2)n1 (centres undefined), the growth inhibition is reported as 35% (inactive).
For COc1ccc(CN2CCC(NCc3ccc(C(F)(F)F)cc3)CC2)cc1, the growth inhibition was -1% (inactive).
With O=C(Cc1ccccc1)NC(CCN1CCC(N(C2CC2)S(=O)(=O)c2cccc(C(F)(F)F)c2)CC1)c1ccc(Cl)c(Cl)c1 (centres undefined) the growth inhibition was 27% (inactive).
For COc1cccc(C(=O)NC(c2ccc(Cl)cc2Cl)c2cc(Cl)c3cccnc3c2O)c1 (centres undefined), the growth inhibition was 76% (active).
With O=C(Nc1ccc(N2CCN(C(=O)C=Cc3ccccc3)CC2)c(Cl)c1)c1ccc([N+](=O)[O-])o1 the growth inhibition was 90% (active).
In the case of CCCN1CCN(CCCNC(=O)c2cc3c(-c4ccc(Cl)cc4)nn(C)c3s2)CC1, the growth inhibition is reported as 20% (inactive).
In the case of Cn1nccc1C(=O)NCCNCc1ccc(-c2ccc(-c3nc4ccc(F)cc4[nH]3)cc2)cc1, the growth inhibition is reported as 98% (active).
With O=C(Nc1ccc(Cl)c(-c2nc3ccccc3[nH]2)c1)c1ccc(-c2ccc(Cl)cc2)o1 the growth inhibition was 22% (inactive).
In the case of COc1cc(N(Cc2ccccc2C)S(=O)(=O)Cc2ccccc2[N+](=O)[O-])c(OC)cc1Cl, the growth inhibition is reported as 44% (inactive).
For Cc1onc(-c2ccccc2)c1C(=O)Nc1nc(-c2ccccn2)nc2ccsc12, the growth inhibition was 78% (active).
In the case of N#Cc1cc(C(=O)Nc2ccccc2)c(N)nc1SCC(=O)Nc1ccc(Br)cc1, the growth inhibition is reported as 66% (active).
For O=C(Nc1ccc(Oc2ccccc2)cc1)N[C@H]1CCN(Cc2ccc(OCCCN3CCCCC3)cc2)C1, the growth inhibition was 6% (inactive).
For CCOC(=O)NC1=NC(C)(C)N(OCCCOc2cc(Cl)c(Cl)cc2Cl)C(N)=N1, the growth inhibition was 94% (active).
In the case of Cc1ccc(/C=C/C(=O)NC2CCC(N3CCC(c4ccccc4C)CC3)CC2)cc1F (centres undefined), the growth inhibition is reported as 18% (inactive).
With Cc1ccc(CNC(=O)[C@H](CCCN)Nc2cc(C)nc(NCC3CCCCC3)n2)cc1 the growth inhibition was -2% (inactive).
